Sampled rows, rich in hits. Any-hit rate of the full collection: about 1.6%.
KCNQ2 pot: enhances the rat KCNQ2 potassium channel | CHO-K1 KCNQ2, FluxOR thallium flux fluorescence; active compounds read high | B-score at 10 µM | hit rate 0.54% among 310,000 | AID 2239;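 active = fluorescence ratio B-score at least 3 SD of library B-scores, with initial fluorescence B-score within 3 of them, cut at about 5.3 in these data; same plate scores as AID 2156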;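 also: B-score of peak minus minimum over baseline fluorescence ratio after K+ and Tl+ stimulus; positive B-score means potentiation of KCNQ2 with more thallium influx and brighter signal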
KCNQ2 inh: KCNQ2 (rat) channel inhibition. CHO-K1 KCNQ2, FluxOR thallium flux, 20 min; active compounds read low. O88943. hit rate 1.1% among 310,000. B-score at 10 µM;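 active = fluorescence ratio B-score at most minus 3 library SDs, with starting brightness B-score within 2 library SDs, cut at about -5.5 in these data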
Kir21 confirm: confirmation of mouse Kir2.1 potassium channel inhibitors. Kir2.1-expressing cells, FluxOR thallium flux fluorescence; active compounds read low. shares compounds with KCNQ2 pot. AID 2032. Tl flux remaining, % of negative control (active compounds read low), % at 10 µM. hit rate 41% among 2,300;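 active = Primary-screen hit whose thallium flux fell at least 3 control SD below untreated wells in both duplicates, with normal baseline fluorescence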;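 also: 0% = blank wells without stimulus and 100% = stimulated no-compound controls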
HEK293 Tl flux: alters thallium flux in parental HEK293 cells, Kir2.1 counter-screen. shares compounds with KCNQ2 pot. FluxOR thallium flux fluorescence; 0% = unstimulated blank wells. FluxOR signal as % of negative control (100 = no effect), % at 10 µM. hit rate 19% among 2,300. AID 2105;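 active = dye signal at least 3 control SD above or below untreated wells in both duplicates, raw fluorescence within 3, either direction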;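 also: percent is based on the flux ratio of peak minus minimum fluorescence over baseline F0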
CHO-K1 Tl ctr: counter-screen for KCNQ2 potentiators: effect in parental CHO-K1 cells | shares compounds with KCNQ2 pot | FluxOR thallium flux fluorescence; zero = vehicle mean+3SD, 100% = vehicle-minus-blank window | activity increase over 3SD of controls, % at 10 µM | hit rate 43% among 1,200;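 active = signal rise of at least 3 SD above the untreated control mean, in both duplicate wells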;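 also: counter screen of KCNQ2 potentiator hits so any rise reflects channel-independent effects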
KCNQ1 pot spec: selectivity of KCNQ2 potentiators: effect on human KCNQ1 | shares compounds with KCNQ2 pot | CHO KCNQ1 stable, FluxOR thallium flux fluorescence; beyond 3SD, as % of vehicle-control signal | activation over 3SD threshold, % at 10 µM | hit rate 28% among 1,200 | AID 2283;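 active = fluorescence ratio rise of at least 3 SD of vehicle wells above their mean, in both replicate wells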;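 also: 0% = vehicle mean plus 3 SD and 100% = vehicle minus unstimulated blank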
Target sequence (P51787 whole entry, looked up): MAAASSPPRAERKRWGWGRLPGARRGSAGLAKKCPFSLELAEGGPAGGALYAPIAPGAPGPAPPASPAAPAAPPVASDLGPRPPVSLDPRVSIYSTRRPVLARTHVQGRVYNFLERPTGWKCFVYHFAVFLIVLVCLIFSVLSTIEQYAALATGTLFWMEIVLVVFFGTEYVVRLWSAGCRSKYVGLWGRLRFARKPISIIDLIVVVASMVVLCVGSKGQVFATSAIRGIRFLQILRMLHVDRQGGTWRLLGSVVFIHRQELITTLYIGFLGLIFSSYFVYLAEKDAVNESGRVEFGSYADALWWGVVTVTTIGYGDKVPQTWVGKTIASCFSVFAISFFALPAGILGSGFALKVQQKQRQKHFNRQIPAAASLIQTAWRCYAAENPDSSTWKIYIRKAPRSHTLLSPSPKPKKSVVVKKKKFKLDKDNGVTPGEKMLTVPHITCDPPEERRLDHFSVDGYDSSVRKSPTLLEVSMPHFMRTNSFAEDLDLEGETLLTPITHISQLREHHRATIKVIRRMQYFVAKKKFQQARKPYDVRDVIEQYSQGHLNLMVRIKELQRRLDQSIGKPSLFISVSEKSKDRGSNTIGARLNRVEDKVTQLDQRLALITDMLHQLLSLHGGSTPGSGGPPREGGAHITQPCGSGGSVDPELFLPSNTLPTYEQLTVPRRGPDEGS
KCNQ2 pot conf: rat KCNQ2 channel potentiator confirmation; potentiation, less the hit threshold, % at 10 µM; shares compounds with KCNQ2 pot; AID 2287; hit rate 68% among 1,200; CHO-KCNQ2 cells, FluxOR thallium flux fluorescence;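 active = fluorescence ratio rising 3 SD or more over the vehicle control mean in both replicates, plus primary screen hit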;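 also: peak minus minimum thallium fluorescence divided by baseline after K/Tl stimulus; 0% = vehicle mean plus 3 SD and 100% = vehicle minus unstimulated blank difference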
Kir21 spec: tests whether KCNQ2 potentiators also affect mouse Kir2.1 | activity over 3SD threshold, % at 10 µM | HEK293 Kir2.1, FluxOR thallium flux fluorescence | shares compounds with KCNQ2 pot | AID 2345 | hit rate 2% among 1,200;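 active = fluorescence ratio rise of at least 3 SD above the vehicle-control mean, seen in both replicates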;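 also: 0% = vehicle mean plus 3 SD and 100% = vehicle minus no-stimulus blank window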
KCNQ2 W236L pot: rat KCNQ2 W236L mutant potentiation by KCNQ2 potentiators. shares compounds with KCNQ2 pot. CHO KCNQ2-W236L, automated patch clamp current. current increase over 3SD of negative controls (%), active compounds read high, % at 25 µM. hit rate 10% among 940. AID 2558;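 active = current increase at least 3 SD of the untreated controls above them in both duplicate recordings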
* = called active by the depositor; i = inactive; · = no result given.

SMILES	KCNQ2 pot	KCNQ2 inh	Kir21 confirm	HEK293 Tl flux	others
Cc1ccccc1S(=O)(=O)Cc1ccc(C(=O)NCCCN2CCC(C)CC2)o1	·	i	·	·
CCn1ccc(C(=O)Nc2ncc(C)s2)n1	0.21	i	·	·
COc1cc(C(=S)N2CCCCC2)ccc1OCC(=O)Nc1ccc(F)cc1	6*	i	i	i	CHO-K1 Tl ctr=142*;KCNQ1 pot spec=27*;KCNQ2 pot conf=17*;Kir21 spec=-46;KCNQ2 W236L pot=i
CC(=O)Nc1ccc(SCC(=O)N(C)C2CCS(=O)(=O)C2)cc1 (stereo not given)	·	i	·	·
O=C1c2ccc3c4c(ccc(c24)C(=O)N1c1ccc(O)cc1)C(=O)N(c1ccc(O)cc1)C3=O	11*	i	i	i	CHO-K1 Tl ctr=2.5*;KCNQ1 pot spec=45*;KCNQ2 pot conf=-12;Kir21 spec=-30
COc1ccc(CNCCC(c2ccc(OC(C)C)cc2)c2ccccc2OC)cc1 (stereo not given)	·	i	29%*	i
Cc1ccc(CNC(=O)c2cc(=O)c3ccccc3o2)cc1	0.3	i	·	·
O=C(CCC1CCCCC1)Nc1c2c(nn1-c1ccc(F)cc1)CS(=O)C2 (stereo not given)	10*	i	i	i	CHO-K1 Tl ctr=-31;KCNQ1 pot spec=19*;KCNQ2 pot conf=47*;Kir21 spec=-31;KCNQ2 W236L pot=i
CC(C)(C)C(=O)Cn1c(=N)n(Cc2ccccc2Cl)c2ccccc21	·	i	·	·
CCOc1ccc2nc(N3CCCCCC3)sc2c1	1	i	·	·
CC(=O)Nc1ccc(N/C=C/C(=O)C(C)(C)C)cc1	·	i	·	·
COc1cc(F)ccc1S(=O)(=O)N1CCN(c2ccccc2)CC1	·	i	·	·
COc1cccc(CNC(=O)CN2C(=O)COc3ccc(S(=O)(=O)N4CCC(C)CC4)cc32)c1	·	i	·	·
CCN1/C(=C\c2ccc3cc(C)ccc3[n+]2CC)Sc2cc(C)c(C)cc21	·	i	·	·
CCCC(c1nnnn1CS(=O)(=O)c1ccc(C)cc1)N1CCN(c2ccc(F)cc2)CC1 (stereo not given)	·	i	·	·
CSCC[C@H](NC(=O)[C@H](Cc1ccccc1)n1c(=O)[nH]c2ccccc2c1=O)C(=O)N1CCC(C(=O)O)CC1	·	i	·	·
CC(C)(C)c1nc(SCC(=O)c2ccccc2)c2ccccc2n1	19*	i	i	i	CHO-K1 Tl ctr=-2;KCNQ1 pot spec=52*;KCNQ2 pot conf=26*;Kir21 spec=-30;KCNQ2 W236L pot=i
COc1ccc(C(=O)NC(=S)N(Cc2ccccc2)Cc2ccccc2)cc1	19*	i	i	199%*	CHO-K1 Tl ctr=136*;KCNQ1 pot spec=-6;KCNQ2 pot conf=-1;Kir21 spec=-28;KCNQ2 W236L pot=i
Clc1ccccc1-c1nnc2n1-c1ccccc1SC2	·	i	·	·
CCN(CC)C(=O)CSc1nc2cc(S(=O)(=O)N3CCOCC3)ccc2n1CC	0.42	i	·	·
COc1ccc(C)cc1Nc1n[n+](-c2ccccc2)c(-c2ccc(SC)cc2)s1	·	i	·	·
COc1ccc(CNCC(O)(c2ccc(F)cc2)c2ccc(F)cc2)cc1	·	i	i	i
CCOC(=O)CN1C(=O)N[C@@H](c2cccc(F)c2)C(C(=O)OC)=C1C	·	i	i	i
O=C(Oc1ccc(C(=S)N2CCOCC2)cc1)c1ccccc1F	0.17	i	71%*	i
CC(C)(C)c1ccc(C(=O)NC(=S)N2CCCCCC2)cc1	8.8*	i	i	268%*	CHO-K1 Tl ctr=-24;KCNQ1 pot spec=37*;KCNQ2 pot conf=0.7*;Kir21 spec=-21;KCNQ2 W236L pot=4.9%*
SMILES	KCNQ2 pot	KCNQ2 inh	Kir21 confirm	HEK293 Tl flux	others
Cc1ccccc1OCC(=O)N1CCCCCCC1	0.01	i	·	·
CCCCCN1CC(=O)N2C(C)c3[nH]c4ccccc4c3C[C@H]2C1=O (stereo not given in full)	·	i	·	·
CN(C)c1ccc(/C=C/c2ccc3ccccc3[n+]2C)cc1	·	i	i	i
Cc1cc(CN2CCCC(N3CCc4ccccc4C3)C2)cc(C)c1O (stereo not given)	·	i	·	·
COc1cccc(NC(=O)CN(C)C(=O)CC2CC3CCC2C3)c1 (stereo not given)	0.85	i	·	·
CCOC(=O)c1c(C)n(C)c2ccc(OCC(O)CNCCc3ccccc3)cc12 (stereo not given)	0.08	i	·	·
Clc1ccc(OCCOCCN2CCc3ccccc3C2)c(Cl)c1	·	i	·	·
Cc1nnnn1/C(=C\c1ccccc1)C(=O)OCC(=O)Nc1ccc(Cl)cc1F	·	i	i	i
CCN(CC(=O)Nc1ccccc1OC)C(=O)c1cc(-c2ccccc2)nn1-c1ccccc1	·	i	·	·
O=C(CCN1CCCC1)c1cccs1	·	i	·	·
COc1cccc(OCc2ccc(C(=O)NCC3CCCO3)cc2)c1 (stereo not given)	·	i	·	·
Cn1cc(C(C[N+](=O)[O-])c2ccccc2)c2ccccc21 (stereo not given)	·	i	·	·
CS(=O)(=O)c1ccc(-c2nnc(NC(=O)c3ccco3)o2)cc1	0.06	i	·	·
CCCC(c1nnnn1CS(=O)(=O)c1ccc(C)cc1)N1CCN(CC)CC1 (stereo not given)	5.5*	i	i	i	CHO-K1 Tl ctr=32*;KCNQ1 pot spec=-8;KCNQ2 pot conf=0.3*;Kir21 spec=-28;KCNQ2 W236L pot=i
Cc1cc(N2CCOCC2)nc(NCc2ccccc2)n1	2.1	i	·	·
Cc1nn(-c2cccc(C(F)(F)F)c2)c(Cl)c1/C=N/Nc1cccc(C(=O)O)c1	9.9*	i	i	i	CHO-K1 Tl ctr=-10;KCNQ1 pot spec=30*;KCNQ2 pot conf=98*;Kir21 spec=-36;KCNQ2 W236L pot=17%*
O=C(CCNC(=O)c1ccc([N+](=O)[O-])cc1)Nc1ccccc1N1CCCCC1	0.91	i	·	·
CCCCn1c(N)c(N(CC(C)C)C(=O)c2ccc(Cl)c(S(=O)(=O)N3CCCC3)c2)c(=O)[nH]c1=O	0.17	i	·	·
Cc1ccc(C(C)C)cc1S(=O)(=O)NCc1ccccn1	·	i	67%*	i
COc1ccc(/C=C/C(=O)O)cc1COc1cccc(C)c1	0.61	i	·	·
Cc1nn(CC(=O)N2CCN(c3ccc(Cl)cc3)CC2)c(=O)c2cccn12	·	i	·	·
C(=C\c1ccccc1)/CN1CCN(C(c2ccccc2)c2ccccc2)CC1	·	i	·	·
CCCC1=NN2C(=N)/C(=C\c3cc(C)n(Cc4ccccc4)c3C)C(=O)N=C2S1	12*	i	i	i	CHO-K1 Tl ctr=21*;KCNQ1 pot spec=-13;KCNQ2 pot conf=-4;Kir21 spec=-36;KCNQ2 W236L pot=i
CC(C)N(CCCNC(=O)c1ccc(CS(=O)(=O)c2c(Cl)cccc2Cl)o1)Cc1ccccc1	1.1	i	·	·
CCOc1ccc(N2C(=O)C3ON(C)C(c4ccc([N+](=O)[O-])cc4)C3C2=O)cc1 (stereo not given)	0.64	i	·	·
COc1cc(N)c(Cl)cc1C(=O)OCC(=O)Nc1cccnc1Cl	0.8	i	·	·
CC(NCCC(Cc1ccccc1)c1ccco1)c1ccccc1 (stereo not given)	·	i	39%*	i
OC(CNCCc1ccc(C(F)(F)F)cc1)COC(c1ccccc1)c1ccccc1 (stereo not given)	·	i	51%*	68%*

Source: PubChem BioAssay
